# Compounds with a hit are over-represented: about 11% of the library has one in this group of screens.
# NPR1 antag: blocks ANP-stimulated signaling of human Npr1 receptor; P16066; HEK293 hNpr1 GloSensor cGMP, ANP-stimulated luminescence; Potency, µM (doses to about 46.3 µM), hits mostly inhibitors; 1.6% of 76,000 active; AID 1347048; calls by dose curve; further: nearly all actives have a fitted effect of over 60% in size
#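 HEK293 cells stably expressing human Npr1 and cGMP GloSensor pGS-40F, loaded 2 h with 2% GloSensor reagent, given compound 30 min at room temperature. Luminescence read before and 20 min after 0.1 nM hNppA.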
# FLuc inh: inhibitors of firefly (Photinus pyralis) luciferase. P08659. purified P. pyralis luciferase, luminescence, biochemical. Potency, µM (series often up to 115 µM), hits mostly inhibitors. 2.5% of 76,000 active. AID 1347043; further: nearly all actives have a fitted effect of over 65% in size
# Target sequence (P08659 whole entry, looked up): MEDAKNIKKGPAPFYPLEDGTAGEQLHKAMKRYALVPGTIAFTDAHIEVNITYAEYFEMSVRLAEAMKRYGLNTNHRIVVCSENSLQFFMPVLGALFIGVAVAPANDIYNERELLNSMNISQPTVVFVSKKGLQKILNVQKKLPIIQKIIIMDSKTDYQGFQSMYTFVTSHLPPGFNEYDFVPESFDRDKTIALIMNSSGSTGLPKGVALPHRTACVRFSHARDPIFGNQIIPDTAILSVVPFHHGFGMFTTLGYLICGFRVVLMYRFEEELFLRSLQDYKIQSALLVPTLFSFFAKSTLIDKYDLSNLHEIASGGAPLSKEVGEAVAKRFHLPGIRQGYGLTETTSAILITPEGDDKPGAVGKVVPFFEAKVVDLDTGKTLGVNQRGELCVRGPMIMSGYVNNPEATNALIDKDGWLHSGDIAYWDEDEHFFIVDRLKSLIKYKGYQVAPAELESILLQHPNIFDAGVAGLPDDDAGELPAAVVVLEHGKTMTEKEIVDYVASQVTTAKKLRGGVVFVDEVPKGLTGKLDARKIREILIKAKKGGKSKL
#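 Inhibitors were tested against purified firefly luciferase in a biochemical, low-substrate format (both substrates at 10uM) and luminescence measured with a CCD imager.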
# HEK cytotox: cytotoxic compounds in HEK 293 cells; HEK 293 viability, ATP luminescence (CellTiter-Glo), 48-72 h; Potency, µM (top dose mostly 115 µM), actives largely listed as inhibitors; 6.6% of 94,000 active; AID 1345083; further: nearly all actives have a fitted effect of over 60% in size
#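 Pintool-delivered compounds were incubated with HEK 293 cells (250 cells/well) at 37 degree Celsius for 48 or 72 hr. ATP-dependent luminescence (CellTiter-Glo) then reported remaining viable cells.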
# 3T3 cytotox: kills NIH 3T3 cells; Potency, µM (highest dose often 96.7 µM), hits mostly inhibitors; 4.3% of 94,000 active; NIH 3T3 viability, CellTiter-Glo ATP luminescence, 48-72 h; further: nearly all actives have a fitted effect of over 55% in size
#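 Luminescent ATP readout (CellTiter-Glo, 10 min RT) after 48 or 72 hr compound exposure of NIH 3T3 cells seeded at 400 cells/well in 1536-well format; quantitative HTS.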
# Numbers stand for hits; 0 = inactive; ? = inconclusive; - = no result shown; ! = not confirmed by another sample. Unless noted, the call rests on the fitted dose curve; in most records, active means well fitted curve in the direction sought with a large enough effect; inconclusive means small, poorly fitted or top-dose-only effect, or another doubt; inactive means no such curve, though single readings can be large; an effect the other way counts as inactive or inconclusive.
SMILES,NPR1 antag,FLuc inh,HEK cytotox,3T3 cytotox
Cc1noc2c(N3CC(O)C3)cc(-c3ccsc3)nc12,0,0,0,?
Cc1c(CN2C[C@@H](CN(C)CCO)[C@@H](CO)C2)[nH]c2c(Cl)cccc12,0,0,44.7µM,79.4µM
CC(C)NS(=O)(=O)c1ccc2c(c1)nc(-c1ccc(-c3ccn[nH]3)o1)n2C(C)C,0,0,?,?
COCCN1CCCCCC(O)c2cc(C(=O)N3CCN(c4cccc(OC)c4)CC3)ccc21 (stereo not drawn),0,0,40µM,?
Cc1cc(C(=O)NC2CC(c3cc(=O)[nH]c(C4CC4)n3)C2)c(C)o1 (stereo not drawn),0,0,0,0
COc1ccc(-c2nnc(C[C@@H]3C[C@@H](C(C)C)[C@H](CN4CCN(c5ncccn5)CC4)C=C3C)o2)cc1,0,0,40µM,?
CN(C)C(=O)c1nc(-c2cccc(F)c2)c2cnccn12,0,0,0,0
COc1cccc(CN2Cc3nc(-c4cc5ccccc5o4)ccc3OCC2=O)c1,0,0,79µM,?
COc1ccc(CN2CC(Oc3ccc(F)c(C)c3)C2)cc1,0,0,89µM,?
CCn1c(=O)c2ccnn2c2ccc(C(=O)Nc3ccc(C)c(F)c3)cc21,0,0,45µM,0
Fc1cccc(Cc2noc(-c3nc(-c4ccccc4)no3)n2)c1,0,0,?,0
CNc1nccc(N2CCC(CC(=O)N3CCN(c4cccc(OC)c4)CC3)CC2)n1,?,0,25µM,?
O=C(c1cccnc1)N1CC(Oc2ccc(-c3noc(-c4ccccc4)n3)cc2)C1,11µM,?,?,0
CN(C)C(=O)c1n[nH]c2c1CN(C(=O)c1ccc(F)c(F)c1)CC2,0,0,0,0
CC1=C[C@@H](CNS(=O)(=O)c2ccc(F)cc2)[C@H](C(C)C)C[C@H]1CC(=O)NCCN(C)C,0,0,?,39.8µM
Cc1ccc(NC(=O)c2cc(-c3ccc[nH]3)n[nH]2)cc1C,0,7.94µM,0,0
Cc1ccc(-n2nc3n(c2=O)CCN(C(=O)c2ccc(C(F)(F)F)cc2)C3)cc1,0,0,0,0
COc1ccc(/C=C/c2ccc3c(c2)C(=O)N2CC[C@H](N)[C@H]2C(=O)N3)cc1,0,20µM,100µM,?
Cc1cccc(CNC(=O)C2CC(c3ccc(F)c(C)c3)CN(C(=O)c3ccccc3)C2)c1 (stereo not drawn),0,0,40µM,25µM
O=C(N[C@H]1CO[C@H]2[C@@H]1OC[C@@H]2Nc1nccc(-c2ccccc2)n1)N1CCOCC1,0,0,0,0
COc1ccc(OC)c(CN2CCCn3nc(C)c(-c4cnccc4C)c32)c1,0,0,?,89µM
CCCN1CCCC2(CCN(c3cc(C)c4cccc(OC)c4n3)C2)C1=O (stereo not drawn),0,0,?,0
COc1ccc(NC(=O)c2ccc3oc(-c4ccncc4)nc3c2)cc1,-,-,0,0
c1ccc2sc(N3CCCN(Cc4cc5n(n4)CCNC5)CC3)nc2c1,0,?,35.5µM,?
COc1cccc(Nc2cccc(CN3CCC(C)(NC(C)=O)C3)c2)c1 (stereo not drawn),0,50.1µM,?,?
SMILES,NPR1 antag,FLuc inh,HEK cytotox,3T3 cytotox
CS(=O)(=O)N(Cc1cccnc1)C1CN(C(=O)C2CCCCC2)C1,0,0,0,0
CC(=O)NC1CCCc2c1[nH]c1ccc(Cl)cc21 (stereo not drawn),0,0,?,?
Cc1ccc(-c2noc([C@@H]3C[C@H](NS(=O)(=O)c4ccc(Cl)cc4)CN3C)n2)cc1,?,22µM,79µM,?
COCCNC(=O)C[C@@H]1C[C@@H](C(C)C)[C@H](CNS(=O)(=O)c2ccccc2)C=C1C,0,0,0,112µM
O=C(NCc1ccc(F)cc1)C1c2ccccc2C(=O)N(Cc2ccccc2)C12CCCC2 (stereo not drawn),0,0,39.8µM,35.5µM
Oc1ccccc1CN1CC(CNc2cccnc2)C2(C1)CN(c1ccccc1)C2 (stereo not drawn),0,0,63µM,?
COc1ccccc1Oc1ncccc1CNC(=O)Nc1cccc(C#N)c1,0,0,?,31.6µM
C[S+](=O)([O-])CCn1ncc2cc(OCc3cccc(-c4cccc(CO)c4)c3)ccc21,?,?,50.1µM,?
O=C(NCCCc1ccccc1)C1CCN(c2nccc(Nc3ccccc3F)n2)CC1,-,-,35.5µM,?
COCCNC(=O)C1CCCCN1Cc1ccc(-c2ccccc2OC)cc1 (stereo not drawn),-,-,44.7µM!,?
COCCN[C@@H]1C[C@@H]2c3[nH]c4ccccc4c3C[C@@H](C(=O)OC)N2[C@H](c2ccc(Cl)c(F)c2)C1,?,0,?,14µM
Cc1cc(C)cc(-c2ccc(CN3CCCC3C(=O)Nc3ccccc3Cl)cc2)c1 (stereo not drawn),-,-,0,0
O=C(NCCc1ccc(F)cc1)C1CCCN(c2nc3ncccc3o2)C1 (stereo not drawn),0,0,0,?
O=C(NCCc1ccc(F)cc1)C1CCCN(Cc2cccc(-c3cccs3)c2)C1 (stereo not drawn),-,-,28.2µM!,?
CNc1nccc(N2CCC(CC(=O)NC3CCN(Cc4ccccc4)CC3)CC2)n1,0,0,?,35µM
O=C(NCCc1cccs1)c1cccc2c1CCN2C(=O)Nc1ccccc1,0,15.8µM,?,?
O=C1NCCCCCN(C(=O)CCC2CCCC2)[C@H]2CCC[C@@H]12,0,0,0,0
CCN1CCN(Cc2cc(C)cc(CN(C)Cc3ncc(C)[nH]3)c2C)CC1,0,40µM,?,0
C=CCCOC(=O)N1C[C@@H](C(=O)OCC)[C@@H]2Oc3cc(OC)ccc3[C@@H]21,-,-,0,?
Cc1cccc(CC(=O)N2CCC(Cc3nc(-c4ccccc4)no3)CC2)c1,0,0,?,?
COCCN1CCCCCC(O)c2cc(C(=O)NCc3ccc(N4CCC(C)CC4)cc3)ccc21 (stereo not drawn),0,?,?,28µM
CCCNC(=O)N(C1CCOCC1)C1CCN(C(=O)c2cnccn2)CC1,0,0,0,0
COC(=O)CNC(=O)C1CCN(c2nccc(Nc3ccccc3F)n2)CC1,-,-,0,0
CCOC(=O)C1(Cc2ccccc2F)CCCN(C(=O)c2cccs2)C1 (stereo not drawn),0,0,?,0
CC1(COCC2CC2)COc2ccc(C(=O)Nc3ccc4[nH]ccc4c3)cc2N1 (stereo not drawn),?,15.8µM,?,44.7µM
CN1c2cc(C(=O)Nc3cccc(Br)c3)ccc2C(=O)N2CCCCCC21 (stereo not drawn),0,?,?,?
Cc1cc(Cl)ccc1-c1cccc(CN)c1,-,-,39.8µM,31.6µM
Cc1cc2nc(CO[C@H]3CN(Cc4ccc(C(=O)O)cc4)C[C@H]3F)[nH]c2cc1C,0,22µM,0,0
COc1ccc(-c2cc(NCCO)nc3[nH]ccc23)cc1C(F)(F)F,0,0,39.8µM,39.8µM
